“And” between values parts separate entries of the source, which are not always exact repeats. Equal entries are not always repeated. Inconclusive results are not listed. The source made the active and inactive calls. Unless noted, the call rests on the fitted dose curve; in most records, active means well fitted curve in the direction sought with a large enough effect; inconclusive means small, poorly fitted or top-dose-only effect, or another doubt; inactive means no such curve, though single readings can be large; an effect the other way counts as inactive or inconclusive.
Tests used:
[1] = Cellular Toxicity (caspase-3) HepG2 (AID 654);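 further: cells exposed to compound for 16 hours before reading; 0% = DMSO alone and 100% = caspase signal from 100 µM tamoxifen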
Summary of the method: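 qHTS, HepG2, 1500 cells/well, complete medium; cpd 16 h 37 °C; Caspase-Glo 3/7, 20 min RT; lum. Norm: DMSO vs 100 uM tamoxifen; AC50 Hill fit.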

[2] = Cellular Toxicity (caspase-3) Jurkat (AID 655);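 further: cells exposed to compound for 16 h at 37 °C before reading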
Summary of the method: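 Luminescent Caspase-Glo 3/7 read-out (20 min, room temperature) after 16 h compound treatment at 37 C of 5000 Jurkat cells per well. AC50 derived by Hill-equation fitting, scaled between DMSO basal and 100 uM tamoxifen stimulation.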

[3] = Cellular Toxicity (caspase-3) HUV-EC-C (AID 656);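 further: 0% = DMSO basal and 100% = 100 µM tamoxifen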
Summary of the method: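 Luminescent Caspase-Glo 3/7 readout after 16 h, 37 °C compound exposure of HUV-EC-C endothelial cells, 1000 per well, complete medium. AC50 derived by Hill fitting, with DMSO as baseline and 100 uM tamoxifen as full activation.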

[4] = Cellular Toxicity (caspase-3) SHSY5Y (AID 657)
Summary of the method: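 Luminescent Caspase-Glo 3/7 read-out, 1 hr room temperature, follows 16 hours of compound treatment of SH-SY5Y cells at 37 °C. Normalization: DMSO basal, 10 uM staurosporine as 100%; AC50 values from Hill-equation concentration-response fits.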

[5] = Cellular Toxicity (caspase-3) BJ (AID 658);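 further: 0% = DMSO basal and 100% = 10 µM staurosporine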
Summary of the method: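 Readout: Caspase-Glo 3/7 luminescence increase in BJ cells after 16 hr treatment at 37 °C. Staurosporine and tamoxifen served as positive controls; AC50 values came from Hill modelling of data normalized to DMSO and 10 uM staurosporine.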

[6] = Cellular Toxicity (caspase-3) MRC-5 (AID 659);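 further: 0% = DMSO basal and 100% = 10 µM staurosporine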
Summary of the method: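 Concentration-dependent caspase 3/7 activation is measured in human normal lung fibroblasts (MRC-5) following 16-hour treatment. AC50 values come from standard Hill-equation modeling of luminescence normalized to DMSO and 10 uM staurosporine.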

[7] = Cellular Toxicity (caspase-3) Mesangial (AID 660);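 further: combined caspase 3 and 7 activity read by Caspase-Glo luminescence; cells exposed to compound for 16 h before the caspase read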
Summary of the method: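 Concentration-response qHTS: compound-induced rise in caspase 3/7 luminescence in human mesangial cells after 16 h, normalized to DMSO and 100 uM tamoxifen controls.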

[8] = Cellular Toxicity (caspase-3) SK-N-SH (AID 661);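 further: 0% = DMSO basal and 100% = 10 µM staurosporine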
Summary of the method: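 Caspase 3/7 activation is measured as a luminescence increase from aminoluciferin released by substrate cleavage in SK-N-SH cells after 16 hr compound treatment; values are AC50 from concentration-response curves.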

[9] = Cellular Toxicity (caspase-3) H-4-II-E (AID 663);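 further: cells exposed to compound for 16 hr before readout; 0% = DMSO basal and 100% = 100 µM tamoxifen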
Summary of the method: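 Apoptosis induction is scored as increased luminescence from caspase 3/7 substrate cleavage in rat hepatoma H-4-II-E cells exposed to compound for 16 hr. Activity is scaled between DMSO and 100 uM tamoxifen.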

[10] = Cellular Toxicity (caspase-3) Hek293 (AID 664);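 further: cells exposed to compound for 16 h at 37 °C before readout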
Summary of the method: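 Activation of caspase-3/7 is measured as increased luminescence from cleaved peptide-aminoluciferin substrate in HEK293 cells treated 16 hours at 37 °C. AC50 values come from Hill-equation fits of concentration-response data.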

[11] = Cellular Toxicity (caspase-3) N2a (AID 665);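 further: compound exposure lasted 16 h at 37 °C before readout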
Summary of the method: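 Plated mouse neuroblastoma N2a cells received titrated compounds for 16 h in complete medium. Caspase activity was then detected with a peptide-aminoluciferin luminescent reagent.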

[12] = Cellular Toxicity (caspase-3) NIH 3T3 (AID 666);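 further: caspase signal read after 16 h compound exposure; 0% = DMSO basal and 100% = 100 µM tamoxifen stimulation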
Summary of the method: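 Concentration-response qHTS in NIH 3T3 mouse fibroblasts scores caspase-3/7 activation as rising luminescence after 16 hr compound exposure. Signals are scaled between DMSO-only and 100 uM tamoxifen.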

[13] = Cellular Toxicity (caspase-3) Renal Proximal Tubule (AID 667);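 further: cells exposed to compound for 16 hours at 37 °C before detection; 0% = DMSO basal and 100% = 10 µM staurosporine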
Summary of the method: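 Caspase 3/7 activation measured by luminescent aminoluciferin release in primary rat proximal tubule cells after 16 hr compound exposure at 37 °C. AC50 from Hill-fitted concentration-response, scaled between DMSO and 10 uM staurosporine.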

[14] = biological target: Voltage-gated inwardly rectifying potassium channel KCNH2 (Homo sapiens) (UniProt Q12809); test: qHTS Assay for Small Molecule Inhibitors of the Human hERG Channel Activity (AID 588834);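 further: top concentration of the series differs between compounds; on the % scale 0 is the no-effect control and ±100 the full control effect; lower thallium flux fluorescence means stronger hERG block; nearly all actives have a fitted effect of over 50% in size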
Sequence of Voltage-gated inwardly rectifying potassium channel KCNH2 (Homo sapiens) (Q12809 whole entry, looked up): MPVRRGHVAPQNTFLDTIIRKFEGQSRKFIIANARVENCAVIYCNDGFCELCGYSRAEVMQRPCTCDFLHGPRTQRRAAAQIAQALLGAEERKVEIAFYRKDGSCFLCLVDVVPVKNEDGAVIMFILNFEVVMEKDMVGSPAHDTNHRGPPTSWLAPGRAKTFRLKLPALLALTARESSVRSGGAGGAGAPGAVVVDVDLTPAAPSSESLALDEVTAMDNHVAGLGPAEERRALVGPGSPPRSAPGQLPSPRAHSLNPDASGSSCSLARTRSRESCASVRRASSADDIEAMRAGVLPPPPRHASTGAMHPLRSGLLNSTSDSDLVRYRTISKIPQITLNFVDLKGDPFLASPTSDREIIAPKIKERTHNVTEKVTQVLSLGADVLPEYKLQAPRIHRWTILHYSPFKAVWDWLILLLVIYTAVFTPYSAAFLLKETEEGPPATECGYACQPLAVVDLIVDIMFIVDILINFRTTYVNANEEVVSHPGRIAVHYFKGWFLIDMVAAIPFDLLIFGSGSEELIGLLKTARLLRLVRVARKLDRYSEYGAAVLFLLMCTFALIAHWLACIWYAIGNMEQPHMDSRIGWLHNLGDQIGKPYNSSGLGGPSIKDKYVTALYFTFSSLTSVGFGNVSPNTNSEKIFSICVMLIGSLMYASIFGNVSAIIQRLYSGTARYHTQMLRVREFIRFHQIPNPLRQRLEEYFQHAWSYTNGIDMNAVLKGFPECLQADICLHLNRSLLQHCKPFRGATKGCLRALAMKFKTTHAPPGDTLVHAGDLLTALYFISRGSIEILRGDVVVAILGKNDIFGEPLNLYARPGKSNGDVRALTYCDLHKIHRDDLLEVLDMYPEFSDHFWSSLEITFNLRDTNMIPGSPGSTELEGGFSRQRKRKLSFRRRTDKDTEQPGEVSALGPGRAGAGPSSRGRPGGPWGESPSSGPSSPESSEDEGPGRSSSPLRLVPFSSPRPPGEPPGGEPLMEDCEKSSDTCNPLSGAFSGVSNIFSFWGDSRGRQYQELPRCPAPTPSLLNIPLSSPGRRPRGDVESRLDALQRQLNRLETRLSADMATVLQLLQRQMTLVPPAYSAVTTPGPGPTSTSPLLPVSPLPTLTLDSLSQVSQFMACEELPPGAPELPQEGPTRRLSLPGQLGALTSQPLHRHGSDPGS
Summary of the method: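 Kinetic FDSS fluorescence; U2OS + hERG BacMam (~100 virus particles/cell); FluxOR Tl+ flux; ~10 min cpd; AC50 (Hill).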

[15] = qHTS assay for small molecule disruptors of the mitochondrial membrane potential - 1 hr assay (AID 651754; calls by dose curve; further: on the % scale 0 is the no-effect control and ±100 the full control effect; nearly all actives have a fitted effect of over 35% in size)
Summary of the method: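 Steps: seed HepG2 cells and let attach overnight; pin-transfer compound or vehicle; incubate 1 hr at 37C; add Mito-MPS dye for 30 min; read two-channel fluorescence for monomer and aggregate forms.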

[16] = qHTS assay for small molecule disruptors of the mitochondrial membrane potential - 5 hr assay (AID 651755; calls by dose curve; further: on the % scale 0 is the no-effect control and ±100 the full control effect; nearly all actives have a fitted effect of over 40% in size)
Summary of the method: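 HepG2, 2,000 cells/well, overnight attach; cpd or DMSO 5 hr, 37C/5% CO2; Mito-MPS 30 min 37C; fluor 490/535 + 540/590 nm.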

[17] = biological target: Tumor necrosis factor (Homo sapiens) (UniProt P01375); test: qHTS assay to identify small molecules that stimulate Tumor Necrosis Factor-alpha (TNF-alpha) secretion (AID 651757; active means well fitted curve in the direction sought with a large enough effect in the signal ratio; the % refers to the signal ratio; further: 0% is about no effect)
Sequence of Tumor necrosis factor (Homo sapiens) (P01375 whole entry, looked up): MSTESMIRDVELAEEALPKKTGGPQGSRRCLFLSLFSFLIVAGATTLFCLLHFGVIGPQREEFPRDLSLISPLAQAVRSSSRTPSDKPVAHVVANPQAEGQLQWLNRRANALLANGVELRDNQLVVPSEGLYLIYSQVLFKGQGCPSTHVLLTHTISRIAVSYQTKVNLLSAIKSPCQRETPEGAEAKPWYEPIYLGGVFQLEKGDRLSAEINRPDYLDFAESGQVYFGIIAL
Summary of the method: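 Secreted TNF-alpha from compound-treated THP-1 cells (17 hrs, 37 C) was quantified with a homogeneous time-resolved fluorescence antibody assay.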

[18] = qHTS assay for environmental chemicals that activate the Aryl hydrocarbon Receptor (AhR) signaling pathway (AID 651777); settings: 1A2-DRE human hepatoma cells, luciferase, 24 h; active compounds read high; further: % of control where 0% means no effect; nearly all actives have a fitted effect of over 15% in size
Summary of the method: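 Induction of CYP1A2 transcription through AhR is detected by luciferase in 1A2-DRE hepatoma cells. Compounds or DMSO act for 24 hr at 37 C before a 30 min One-Glo step at room temperature.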

[19] = biological target: Peroxisome proliferator-activated receptor alpha (Homo sapiens) (UniProt Q07869); test: qHTS assay for small molecule agonists of the peroxisome proliferator-activated receptor alpha (PPARalpha) signaling pathway (AID 651778); settings: PathHunter PPARalpha complementation, chemiluminescence, 6 h; active compounds read high; further: % of control where 0% means no effect
Sequence of Peroxisome proliferator-activated receptor alpha (Homo sapiens) (Q07869 whole entry, looked up): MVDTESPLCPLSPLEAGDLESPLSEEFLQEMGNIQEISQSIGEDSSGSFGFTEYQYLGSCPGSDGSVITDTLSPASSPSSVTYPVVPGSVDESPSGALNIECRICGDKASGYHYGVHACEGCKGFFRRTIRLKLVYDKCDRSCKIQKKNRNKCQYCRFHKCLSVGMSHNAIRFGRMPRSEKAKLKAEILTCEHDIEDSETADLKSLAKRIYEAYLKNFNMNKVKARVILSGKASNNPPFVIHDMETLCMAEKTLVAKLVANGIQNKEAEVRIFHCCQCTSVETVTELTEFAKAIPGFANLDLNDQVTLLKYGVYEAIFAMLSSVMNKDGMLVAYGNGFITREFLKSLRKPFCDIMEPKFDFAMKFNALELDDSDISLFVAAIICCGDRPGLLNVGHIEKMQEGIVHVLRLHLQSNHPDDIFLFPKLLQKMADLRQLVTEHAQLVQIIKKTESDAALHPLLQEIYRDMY
Summary of the method: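 Chemiluminescence from complemented enzyme reported PPARalpha activation in cells after 6 hr of compound treatment at 37 C. The detection reagent was incubated for 60 min at room temperature, and compounds were scored as agonists.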

[20] = biological target: Nuclear receptor subfamily 1 group I member 2 (Rattus norvegicus) (UniProt Q9R1A7); test: qHTS assay for small molecule activators of the rat pregnane X receptor (rPXR) signaling pathway (AID 651751; call rule not given here; further: 0% is about no effect); settings: rPXR reporter cells, luciferase (One-Glo), 24 h
Sequence of Nuclear receptor subfamily 1 group I member 2 (Rattus norvegicus) (Q9R1A7 whole entry, looked up): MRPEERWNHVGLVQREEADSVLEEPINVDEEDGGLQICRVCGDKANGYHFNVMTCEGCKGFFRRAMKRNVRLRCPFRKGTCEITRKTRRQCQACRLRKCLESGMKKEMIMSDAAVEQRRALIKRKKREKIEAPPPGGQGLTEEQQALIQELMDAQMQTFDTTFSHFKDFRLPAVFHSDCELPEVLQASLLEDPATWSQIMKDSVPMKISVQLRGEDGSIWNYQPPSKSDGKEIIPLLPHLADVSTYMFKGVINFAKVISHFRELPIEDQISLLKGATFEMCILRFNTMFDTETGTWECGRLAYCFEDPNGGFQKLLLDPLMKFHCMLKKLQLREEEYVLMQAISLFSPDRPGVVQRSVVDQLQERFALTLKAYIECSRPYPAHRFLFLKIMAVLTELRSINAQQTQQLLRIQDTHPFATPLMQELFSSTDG

C=C(C)[C@H]1CC=C(C)C(=O)C1
inactive: outcome [1] | outcome [2] | outcome [3] | outcome [4] | outcome [5] | outcome [6] | outcome [7] | outcome [8] | outcome [9] | outcome [10] | outcome [11] | outcome [12] | outcome [13] | Potency [14] | outcome [15] | outcome [16] | outcome [17] | activation [18] -0.835% and 2.01% | max response [19] -1.19% and -3.66% | max response [20] -2.55% and 3.05%

C=CC(C)(O)CCC=C(C)C (stereo not given)
inactive: outcome [1] | outcome [2] | outcome [3] | outcome [4] | outcome [5] | outcome [6] | outcome [7] | outcome [8] | outcome [9] | outcome [10] | outcome [11] | outcome [12] | outcome [13] | Potency [14] | outcome [15] | outcome [16] | outcome [17] | activation [18] -0.577% and 0.957% | max response [19] -3.46% and 0.843% | max response [20] 2.77% and 2.88%

COS(C)(=O)=O
inactive: outcome [1] | outcome [2] | outcome [3] | outcome [4] | outcome [5] | outcome [6] | outcome [7] | outcome [8] | outcome [9] | outcome [10] | outcome [11] | outcome [12] | outcome [13] | Potency [14] | outcome [15] | outcome [16] | outcome [17] | activation [18] -0.488% | max response [19] 5.12% | max response [20] 0.398%

Cc1occc(=O)c1O
inactive: outcome [1] | outcome [2] | outcome [3] | outcome [4] | outcome [5] | outcome [6] | outcome [7] | outcome [8] | outcome [9] | outcome [10] | outcome [11] | outcome [12] | outcome [13] | Potency [14] | outcome [15] | outcome [16] | outcome [17] | activation [18] 0.287% | max response [19] -2.16% | max response [20] 3.86%

CC1=CC(=O)CC(C)(C)C1(O)/C=C/C(C)=C\C(=O)O (stereo not given)
inactive: outcome [1] | outcome [2] | outcome [3] | outcome [4] | outcome [5] | outcome [6] | outcome [7] | outcome [8] | outcome [9] | outcome [10] | outcome [11] | outcome [12] | outcome [13] | Potency [14] | outcome [15] | outcome [16] | outcome [17] | activation [18] -0.944% | max response [19] 6.6% | max response [20] -0.742%

— PubChem BioAssay (NCATS)
